Assay results reported in ChEMBL document CHEMBL3988442, “University of Dundee, Small-Polar-MMV Screening Library” (2021).
Screen size: about 38,000 compounds; about 1,200 (3.2%) showed an effect of 50% or more. The median lay at about -58%. Shown is part of a subset that was picked to be rich in strong results.

Test system: Plasmodium falciparum
Test: Calibr Malaria Delayed Death Assay SOP
Type: functional, organism-based
Parameters: scale not given: in the data most compounds retested in dose-response had high values
Settings: concentration 4.99e-06 (unit not given; other assays of the set use mol/L)

| Structure (SMILES) | Percent Effect [%] |
| --- | --- |
| O=C(COCCOc1ccccc1)NC1CCN(c2ncccn2)CC1 | -10.36 |
| CNS(=O)(=O)c1cccc(CNC(=O)CCc2ccsc2)c1 | -45.32 |
| COCCn1cc(CC(=O)Nc2nc[nH]n2)c2ccccc21 | -106.6 |
| CCOC(=O)CC1(Nc2nc(C)nc3c2cnn3C)CCCCC1 | -28.38 |
| COCCN1CCC(CNC(=O)c2cc(Cl)c[nH]2)CC1 | -1.799 |
| COCCCN(CCOC)C(=O)Nc1ccccc1Br | -3.396 |
| COCCC1(C(=O)O)CCCN(C(=O)c2cc(F)ccc2OC)C1 (stereo not given) | -162.1 |
| CC(C)Cc1nc(OCC(=O)O)c(C#N)c2c1CCCC2 | -37.32 |
| CCS(=O)(=O)N1CCc2cc(C(=O)N(C)C)c(NCC3CC3)nc2CC1 | -99.83 |
| COc1ccc(-c2cn3c(n2)CO[C@@H](CNCc2nccn2C)C3)cc1 | 20.49 |
| CCc1[nH]c2ccc(CNC(=O)c3cnc(N)nc3C)cc2c1C | -136.6 |
| O=C1NCCCCC1Sc1ccccc1F (stereo not given) | -25.7 |
| Cc1oncc1C(=O)NCC1(O)CCc2ccccc2C1 (stereo not given) | -85.49 |
| CCc1ccccc1OCCN(C)C(=O)CN1CCCC1 | 75.23 |
| Cc1cc(C2CCCN2C(=O)Nc2cn[nH]c2)on1 (stereo not given) | -46.01 |
| Cc1ccc(C(=O)Nc2nnc(CC(C)C)s2)c(-n2cnnn2)c1C | -82.26 |
| Cc1ccc(CN(Cc2ccccn2)C(=O)[C@H]2CC[C@@H](N)C2)s1 | -62.59 |
| CC(C)c1nccc(C2(c3ccccc3Cl)CCNCC2)n1 | 83.06 |
| Cc1cccc(CN2CC3(CCN(C(=O)C4CC4)CC3)OCC2=O)n1 | -86.74 |
| Cc1ccc(Cn2c(=O)[nH]c3csnc3c2=O)cc1 | -6.005 |
| Cc1nccn1CCCC(=O)N1CCC2(CCC(=O)N(C(C)C)C2)CC1 | -32.26 |
| Cc1ccc(CNC2CCN(CCc3ccncc3)CC2)s1 | -5.622 |
| Cc1ccc(CNC2CC3(CCN(CCO)CC3)c3ccccc32)s1.O=C(O)C(F)(F)F.O=C(O)C(F)(F)F (stereo not given) | 84.71 |
| COC(=O)c1ncccc1N1CCC(C(O)c2ccccc2)CC1 (stereo not given) | -12.82 |
| Cn1cc(C(NCCc2ccccn2)c2cccc(F)c2)cn1 (stereo not given) | -2.846 |
| CNC(=O)C1(CCCc2ccncc2)CCN1.O=C(O)C(F)(F)F (stereo not given) | -123.5 |
| Cn1c(N)c2c(=O)n(C)c(-c3ccc(Cl)cc3Cl)cc2c(C#N)c1=O | 5.212 |
| CCC(C)NC(=O)Cn1ncc2c1c(C)nn2CC (stereo not given) | -14.73 |
| CN1C(Cn2cccn2)C[C@@H]2CN(Cc3ccccn3)CC[C@@H]21.O=C(O)C(F)(F)F.O=C(O)C(F)(F)F.O=C(O)C(F)(F)F.O=C(O)C(F)(F)F (stereo not given in full) | 41.52 |
| O=C(O)C(F)(F)F.c1cnc(N2CCCC3(CCN(CC4CCC4)C3)C2)nc1 (stereo not given) | 51.49 |
